Bioassay records as filed in PubChem BioAssay.
Most compounds without a hit are left out; they make up all but 4.9% or so of the library.
PP5 primary: PP5 phosphatase inhibitors, primary screen, biochemical, fluorescence. purified PP5c, OMFP substrate fluorescence. Serine/threonine-protein phosphatase 5 (Homo sapiens), P53041. inhibition, % at 6.7 µM. AID 1987, 2009. actives 0.18% (n = 320,000);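 active means inhibition above the campaign's mean inhibition across all tested compounds plus 3 SD, cut at about 9.5% in these data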;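 further: 0% = DMSO only and 100% = 100 µM cantharidin control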
CSC inhib: cancer stem cell viability inhibitors, primary screen, luminescence. cancer stem cell-like cells viability. inhibition, % at 7.5 µM. actives 1.1% (n = 300,000); in the data active means inhibition above about 75%; tested in HMLE shEcad cells
Calb FLC: C. albicans growth inhibition with fluconazole, primary screen, CaCi-2 strain, Alamar Blue fluorescence; C. albicans CaCi-2 (fluconazole-resistant clinical isolate) + fluconazole, 48 h; growth inhibition, % (concentration not given with the values); actives 0.57% (n = 300,000); AID 1979, 2009;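 active means growth inhibition above about 58% in most replicates, limit read from the data, passing the limit was not always enough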;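 further: all wells also contain fluconazole at 8 µg/ml as a sub-toxic cotreatment; 0% = median of DMSO wells and 100% = median of geldanamycin control wells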
Mdm2 MdmX PPI: inhibitors of human Mdm2-MdmX association, primary screen, cell-based, luminescence, split luciferase, SaOS-2, uHTS | Protein Mdm4 (Homo sapiens) + E3 ubiquitin-protein ligase Mdm2 (Homo sapiens), … | SaOS-2 split-luciferase Mdm2/MdmX complementation | inhibition, % at 8 µM | actives 3% (n = 330,000) | AID 485346, 2010;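 active means inhibition of at least 50% at 8 µM in the primary screen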
PP1 inh: PP1-alpha phosphatase inhibitors, primary screen, counter-screen for PP5 inhibitor project, biochemical, fluorescence, OMFP substrate, single point | AID 2235, 2010 | actives 0.9% (n = 320,000) | Serine/threonine-protein phosphatase PP1-alpha catalytic subunit (Homo sapiens), P62136 | inhibition, % at 6.7 µM | purified PP1alpha;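 active means inhibition above the mean inhibition of all tested compounds plus 3 SD, computed separately for each screening campaign, cut at about 15% in these data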
Beta apoptosis: inhibitors of cytokine-induced beta cell apoptosis, primary screen, luminescence. actives 0.8% (n = 300,000). protection from apoptosis, % (no concentration beside the values). INS-1E cytokine-induced death, ATP luminescence, 48 h; percent of positive-control rescue, neutral wells zero;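 active means Every replicate reaches about 75%, or at least half do and their mean reaches it too, limit read from the data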;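 further: 0% = cytokine-treated negative control wells and 100% = positive control rescue; higher means more ATP so stronger rescue from cytokine killing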
PP1 confirm: PP1 phosphatase inhibitors, confirmation, biochemical, fluorescence, OMFP substrate, triplicate. shares compounds with PP1 inh. purified PP1alpha. inhibition, % at 6.7 µM. actives 52% (n = 1,900). AID 2358, 2010;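 active means mean PP1 inhibition above a set limit taken from the earlier primary screen, cut at about 15% in these data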
PP5 counter: PP5 phosphatase inhibition by PP1 hits, confirmation, counter-screen for PP1 inhibitor project, biochemical, fluorescence, triplicate | inhibition, % at 6.7 µM | actives 4% (n = 1,900) | purified PP5c, OMFP fluorescence | shares compounds with PP1 inh;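 active means mean PP5 inhibition over triplicate wells above about 9.5% taken from the earlier PP1 screen, limit read from the data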
* = called active by the depositor; ? = inconclusive; . = no result shown.

SMILES	PP5 primary	CSC inhib	Calb FLC	Mdm2 MdmX PPI	PP1 inh	Beta apoptosis	PP1 confirm	PP5 counter
COc1ccc(OC)c(NC(=O)c2ccc(NC(C)=O)cc2)c1	-1	-5	-3	22	-2	-5	.	.
CCCCCCSc1cc(-c2nc3cc(C)ccn3c2NC2CCCCC2)ccc1OC	2	43	-2	6	22*	9	11	-3
O=C(NCc1cccnc1)c1ccc(NS(=O)(=O)c2ccccc2)cc1	0	-1	-5	10	-5	-3	.	.
N#Cc1c(-c2ccccc2)nc(-c2ccccc2)nc1N1CCOCC1	2	8	-3	30	7	0	.	.
CCOc1cccc(/C=C/c2ccc3cccc(O)c3n2)c1OC	2	?	?	11	21*	.	15*	-2
COc1cc(/C=C2\C(C)=C(C#N)c3nc(N)c(C#N)c(C)c32)ccc1OCC(=O)O	3	-6	-7	8	30*	-1	7	0
Cn1c(-c2ccc(Cl)nc2)nc2cc(Cl)ccc21	1	12	2	-10	0	8	.	.
COc1ccc(NC(=O)CN(C)C(=O)Cc2n[nH]c(=O)c3ccccc23)cc1	2	-7	-2	8	-2	2	.	.
C=CCn1c(SCc2ccc(C(=O)Nc3nccs3)cc2)nnc1-c1ccc(C)c(Cl)c1	4	50	-1	17	18*	-4	8	0
COc1ccc(-c2nc(SCC(=O)NC3CCCCC3)n[nH]2)cc1	.	9	7	17	.	-3	.	.
Cc1ccc2c(c1)cc(C(=O)N[C@@H](Cc1ccccc1)C(=O)O)n2C	.	-4	-1	18	.	1	.	.
O=C1/C(=C/c2ccccn2)COc2ccccc21	-3	0	3	2	-3	0	.	.
O=C(NC1CCN(Cc2ccccc2)C1)c1cc(COc2ccc(F)cc2F)on1 (stereo not drawn)	-3	-6	17	11	9	20	.	.
CC1CCc2c(sc3nc(CN4CCOCC4)nc(N4CCc5ccccc5C4)c23)C1 (stereo not drawn)	4	13	18	-27	21*	-3	10	-4
Cc1ccc(C)c(N2CCN(C(=O)c3ccc4nc(-c5ccco5)c(-c5ccco5)nc4c3)CC2)c1	1	0	0	0	19*	1	11	0
CCC(=O)c1ccc(OCC(=O)Nc2nc(-c3cccnc3)cs2)cc1	0	-11	5	16	18*	3	29*	-6
CCCn1c(=O)c(C(=O)NNC(=O)c2cccc([N+](=O)[O-])c2)c(O)c2ccccc21	0	1	-20	42	20*	-7	19*	-1
COc1ccc(C(=O)CC(=O)C(=O)Nc2ccccc2Cl)cc1	1	5	-9	.	6	-2	.	.
Cc1ccoc1C(=O)N1CCN(C(=O)c2occc2C)CC1	-2	-4	3	15	-9	-3	.	.
NC(=O)CC(NC(=O)c1ccccc1)c1ccc(N2CCN(c3ccc(F)cc3)CC2)c([N+](=O)[O-])c1 (stereo not drawn)	2	13	8	29	18*	-4	-52	-3
Cc1ccc(CN2CCN(/N=C/c3cc(Br)ccc3O)CC2)cc1	3	-1	-7	25	35*	3	-4	-7
O=C(CCC(=O)OCc1ccc([N+](=O)[O-])cc1Cl)Nc1ccccc1	0	-7	2	10	-3	0	.	.
COc1cc(/C=C2\SC(=N)N(c3ccc(F)cc3)C2=O)ccc1O	4	-5	3	43	26*	0	20*	-1
CCCCN(CCCC)S(=O)(=O)c1ccc(C(=O)Nc2nnc(CSC)o2)cc1	0	22	1	33	27*	23	29*	7
COc1cccc(C2C3=C(N=c4s/c(=C\c5ccc(OCC(=O)O)cc5)c(=O)n42)c2ccccc2CC3)c1 (stereo not drawn)	2	22	18	23	23*	3	7	-2
